# According to the supplement of paper PMC8728848:
# The full list was thinned out, with the strongest signals kept by preference.
# Tests used:
# Assay in all cases: glycan array binding signal (z-score within array); higher = stronger binding
# Conditions in all cases: glycan notation: IUPAC condensed, linker removed
# [1] = target: Fuc(a1-2)Gal(b1-3)GalNAc(b1-4)[Neu5Ac(a2-3)]Gal(b1-4)Glc
# Summary of the method: (§1)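 From the Consortium for Functional Glycomics database, 3228 arrays were curated, keeping only those whose protein sequence was available. Binding is given as a within-array Z-score averaged across arrays sharing a protein sequence and across linkers. Negative Z-scores can be read as non-binding.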
# [2] = target: Fuc(a1-2)Gal(b1-3)GlcNAc6S
# Summary of the method: as §1
# [3] = target: Fuc(a1-2)[Gal(a1-3)]Gal(b1-3)GlcNAc
# Summary of the method: as §1
# [4] = target: Fuc(a1-2)[Gal(a1-3)]Gal(b1-3)GlcNAc(b1-2)Man(a1-3)[Fuc(a1-2)[Gal(a1-3)]Gal(b1-3)GlcNAc(b1-2)Man(a1-6)]Man(b1-4)GlcNAc(b1-4)[Fuc(a1-6)]GlcNAc
# Summary of the method: as §1
# [5] = target: Fuc(a1-2)[GalNAc(a1-3)]Gal(b1-3)GlcNAc(b1-6)GalNAc
# Summary of the method: as §1
# [6] = target: Fuc(a1-2)[GalNAc(a1-3)]Gal(b1-4)Glc
# Summary of the method: as §1
# [7] = target: Fuc(a1-3)[Gal(b1-4)]GlcNAc(b1-6)[Gal(b1-3)GlcNAc(b1-3)]Gal(b1-4)Glc
# Summary of the method: as §1
# [8] = target: Fuc(a1-3)[Gal3S(b1-4)]Glc
# Summary of the method: as §1
# Fuc(a1-4)GlcNAc = target: Fuc(a1-4)GlcNAc
# Summary of the method: as §1
# Gal(a1-3)Gal(b1-3)GlcNAc = target: Gal(a1-3)Gal(b1-3)GlcNAc
# Summary of the method: as §1
# [9] = target: Gal(a1-3)Gal(b1-3)[Fuc(a1-4)]GlcNAc(b1-2)Man(a1-3)[Gal(a1-3)Gal(b1-3)[Fuc(a1-4)]GlcNAc(b1-2)Man(a1-6)]Man(b1-4)GlcNAc(b1-4)GlcNAc
# Summary of the method: as §1
# [10] = target: Gal(a1-3)Gal(b1-4)[Fuc(a1-3)]GlcNAc
# Summary of the method: as §1
# [11] = target: Gal(a1-3)Gal(b1-4)[Fuc(a1-3)]GlcNAc(b1-2)Man(a1-3)[Gal(a1-3)Gal(b1-4)[Fuc(a1-3)]GlcNAc(b1-2)Man(a1-6)]Man(b1-4)GlcNAc(b1-4)GlcNAc
# Summary of the method: as §1
# [12] = target: Gal(b1-3)[Fuc(a1-4)]GlcNAc(b1-2)Man(a1-3)[Gal(b1-3)[Fuc(a1-4)]GlcNAc(b1-2)Man(a1-6)]Man(b1-4)GlcNAc(b1-4)[Fuc(a1-6)]GlcNAc
# Summary of the method: as §1
# [13] = target: Gal(b1-4)GlcNAc(b1-2)Man(a1-6)Man(b1-4)GlcNAc(b1-4)GlcNAc
# Summary of the method: as §1
# [14] = target: Gal(b1-4)GlcNAc(b1-3)Gal(b1-4)GlcNAc
# Summary of the method: as §1
# [15] = target: Gal(b1-4)GlcNAc(b1-3)Gal(b1-4)GlcNAc(b1-2)[Gal(b1-4)GlcNAc(b1-3)Gal(b1-4)GlcNAc(b1-6)]Man(a1-6)[Gal(b1-4)GlcNAc(b1-3)Gal(b1-4)GlcNAc(b1-2)Man(a1-3)]Man(b1-4)GlcNAc(b1-4)[Fuc(a1-6)]GlcNAc
# Summary of the method: as §1
# [16] = target: Gal(b1-4)GlcNAc(b1-3)Gal(b1-4)GlcNAc(b1-3)Gal(b1-4)GlcNAc(b1-3)Gal(b1-4)GlcNAc(b1-3)Gal(b1-4)GlcNAc(b1-2)[Gal(b1-4)GlcNAc(b1-3)Gal(b1-4)GlcNAc(b1-3)Gal(b1-4)GlcNAc(b1-3)Gal(b1-4)GlcNAc(b1-3)Gal(b1-4)GlcNAc(b1-6)]Man(a1-6)[Gal(b1-4)GlcNAc(b1-3)Gal(b1-4)GlcNAc(b1-3)Gal(b1-4)GlcNAc(b1-3)Gal(b1-4)GlcNAc(b1-3)Gal(b1-4)GlcNAc(b1-2)Man(a1-3)]Man(b1-4)GlcNAc(b1-4)[Fuc(a1-6)]GlcNAc
# Summary of the method: as §1
# [17] = target: Gal(b1-4)GlcNAc(b1-6)Gal(b1-4)GlcNAc
# Summary of the method: as §1
# [18] = target: Gal3S(b1-4)[Fuc(a1-3)]Glc6S
# Summary of the method: as §1
# GalNAc(a1-3)Gal = target: GalNAc(a1-3)Gal
# Summary of the method: as §1
# [19] = target: GalNAc(a1-3)GalNAc(b1-3)Gal(a1-4)Gal(b1-4)GlcNAc
# Summary of the method: as §1
# [20] = target: GalNAc(b1-4)GlcNAc(b1-2)Man
# Summary of the method: as §1
# [21] = target: GalNAc(b1-4)GlcNAc(b1-2)Man(a1-3)[GalNAc(b1-4)GlcNAc(b1-2)Man(a1-6)]Man(b1-4)GlcNAc(b1-4)GlcNAc
# Summary of the method: as §1
# [22] = target: Glc(a1-4)Glc(a1-4)Glc(a1-4)Glc
# Summary of the method: as §1
# [23] = target: GlcNAc(a1-4)Gal(b1-4)GlcNAc
# Summary of the method: as §1
# [24] = target: GlcNAc(a1-4)Gal(b1-4)GlcNAc(b1-3)Gal(b1-4)[Fuc(a1-3)]GlcNAc(b1-3)Gal(b1-4)[Fuc(a1-3)]GlcNAc
# Summary of the method: as §1
# [25] = target: GlcNAc(b1-2)Man(a1-3)[GlcNAc(b1-2)Man(a1-6)]Man(b1-4)GlcNAc(b1-4)GlcNAc
# Summary of the method: as §1
# [26] = target: GlcNAc(b1-3)Gal(b1-4)GlcNAc(b1-2)Man(a1-3)[GlcNAc(b1-3)Gal(b1-4)GlcNAc(b1-2)Man(a1-6)]Man(b1-4)GlcNAc(b1-4)GlcNAc
# Summary of the method: as §1
# [27] = target: GlcNAc(b1-3)Gal(b1-4)GlcNAc(b1-3)Gal(b1-4)GlcNAc(b1-2)Man(a1-3)[GlcNAc(b1-3)Gal(b1-4)GlcNAc(b1-3)Gal(b1-4)GlcNAc(b1-2)Man(a1-6)]Man(b1-4)GlcNAc(b1-4)GlcNAc
# Summary of the method: as §1
binder,measurement,setting,value
LF82 (Escherichia coli) (protein) ADWGPCRTASGDPFIFVTSFTKNIQNPTDNVTGQTYPDFYQWALGDKYSGVCECPSPNPTEARPTLYKTESTLAAGHNSTYFKITNNLEVSTRVYIANVGNVQVPFINKSNSQPGRECDQPTFGWTTGSKGQLSLYIAKPFVGEQNIPQTIIVSVFGTKKENVYSSVPISQVLLSGKVTVTQGCELAAGTSLDIDFGEYQAHDFKGRTGQPPQNVQKIQKELTFNCTNISDGVHIYLSLEGTPNAAYPSAISLGNADVGAVIEDGKGNILKPNDSNSLLEMNPGSLYEYVKRKVTTTITAYPVSTTGKLPAAGDYSGVATMHVELDGGGGGGGGGGATTDLGAKGTLKFSLKISQGHHHHHH,glycan array binding signal (z-score),[1],3.03
same,glycan array binding signal (z-score),[2],2.87
same,glycan array binding signal (z-score),[3],-0.338
same,glycan array binding signal (z-score),[4],3.84
same,glycan array binding signal (z-score),[5],1.19
same,glycan array binding signal (z-score),[6],-0.933
same,glycan array binding signal (z-score),[7],-1.03
same,glycan array binding signal (z-score),[8],0.085
same,glycan array binding signal (z-score),Fuc(a1-4)GlcNAc,-0.348
same,glycan array binding signal (z-score),Gal(a1-3)Gal(b1-3)GlcNAc,-0.354
same,glycan array binding signal (z-score),[9],0.456
same,glycan array binding signal (z-score),[10],-1.48
same,glycan array binding signal (z-score),[11],1.79
same,glycan array binding signal (z-score),[12],0.378
same,glycan array binding signal (z-score),[13],4.95
same,glycan array binding signal (z-score),[14],-1.12
same,glycan array binding signal (z-score),[15],2.68
same,glycan array binding signal (z-score),[16],3.2
same,glycan array binding signal (z-score),[17],-0.202
same,glycan array binding signal (z-score),[18],-0.55
same,glycan array binding signal (z-score),GalNAc(a1-3)Gal,-0.316
same,glycan array binding signal (z-score),[19],-0.744
same,glycan array binding signal (z-score),[20],0.518
same,glycan array binding signal (z-score),[21],-0.272
same,glycan array binding signal (z-score),[22],1.21
same,glycan array binding signal (z-score),[23],2.49
same,glycan array binding signal (z-score),[24],3.63
same,glycan array binding signal (z-score),[25],-0.657
same,glycan array binding signal (z-score),[26],-0.713
same,glycan array binding signal (z-score),[27],1.79
